Cardiac RTF inh: cardiac RTF calcium desensitization | P19429+P45379 | IANBD-labeled cardiac RTF, Ca2+ fluorescence | inhibition, % at 7.15 µM | hit rate 0.12% among 340,000;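 active means inhibition above the mean inhibition of all tested compounds plus 3 SD, cut at about 17% in these data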;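 further: assay run at fixed EC70 calcium of 1.6 mM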
LANA-H2B inh: blocks KSHV LANA binding to histone H2A/H2B; Q9QR71; cell-free LANA-H2A/H2B peptide, fluorescence polarization; inhibition, % (concentration not given with the values); hit rate 0.6% among 320,000; in the data active means inhibition mostly above about 10%, no sharp cut-off; inactive means mostly below about 6.7%
LANA DNA inh: blocks KSHV LANA C-terminal domain binding to DNA | MBP-C-LANA/FAM-LBS DNA binding, fluorescence polarization | inhibition, % at 9 µM | hit rate 0.078% among 340,000 | AID 504423;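 active means highest replicate inhibition at or above 60% at 9 µM, even if other replicates fall short; inactive means all replicates below 60% inhibition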
cardiac RTF act: cardiac RTF calcium sensitization. AID 493008. hit rate 0.24% among 340,000. activation, % at 7.2 µM. IANBD-labeled TnC RTF fluorescence at EC20 calcium; 0% EC20 calcium, 100% full calcium. P19429+P45379;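 active means activation above the mean over all tested compounds plus 3 SD, cut at about 30% in these data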;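 further: rise in fluorescence read as greater calcium sensitivity of cardiac thin filaments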
Keap1-Nrf2 PPI: Keap1-Nrf2 (human) interaction inhibition. Q14145. Keap1 Kelch-Nrf2 peptide fluorescence polarization, 1536-well. inhibition, % at 9.4 µM. hit rate 0.15% among 340,000. AID 504523; in the data active means inhibition above about 12%;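 further: human Keap1 Kelch domain with fluorescein labeled Nrf2 9mer peptide probe; higher means more block of Keap1 binding to Nrf2 peptide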
Target sequence (Q14145 whole entry, looked up, the tested form may be a part): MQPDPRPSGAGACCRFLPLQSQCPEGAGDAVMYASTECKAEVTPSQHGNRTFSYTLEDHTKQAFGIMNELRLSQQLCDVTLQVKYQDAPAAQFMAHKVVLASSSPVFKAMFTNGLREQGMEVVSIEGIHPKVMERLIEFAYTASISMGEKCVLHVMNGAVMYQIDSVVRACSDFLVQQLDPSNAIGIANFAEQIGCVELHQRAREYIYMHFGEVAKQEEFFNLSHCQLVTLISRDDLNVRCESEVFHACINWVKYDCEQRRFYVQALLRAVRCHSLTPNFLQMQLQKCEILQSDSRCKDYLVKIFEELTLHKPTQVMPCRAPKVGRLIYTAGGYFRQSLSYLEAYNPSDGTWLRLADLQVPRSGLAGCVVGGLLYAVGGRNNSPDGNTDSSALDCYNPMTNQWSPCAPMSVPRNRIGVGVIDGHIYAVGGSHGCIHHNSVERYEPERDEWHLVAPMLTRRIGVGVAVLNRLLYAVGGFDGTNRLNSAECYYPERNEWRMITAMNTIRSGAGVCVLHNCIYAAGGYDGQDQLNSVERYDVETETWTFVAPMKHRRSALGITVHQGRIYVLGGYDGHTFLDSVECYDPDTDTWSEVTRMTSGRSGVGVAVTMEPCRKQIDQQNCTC
Large screens that a line does not name were inactive; ! = not confirmed by another sample. This is a sample that favours compounds with a hit; in the whole collection about 1% have one here.

CCOC(=O)c1cnc2c(C(F)(F)F)cccc2c1NCCCN1CCOCC1	none
O=C(Cc1ccccc1)c1ccc(N2CCOCC2)cc1	none (no result: LANA-H2B inh)
CCOc1ccccc1N(CC(=O)Nc1ccc(OC)c(OC)c1)S(=O)(=O)c1ccccc1	cardiac RTF act 52
CCN(c1ccc(N=Cc2c(O)n(Cc3ccc(OC)cc3)c(=O)c3ccccc23)cc1)C(C)C	cardiac RTF act 418 (no result: LANA-H2B inh)
Cc1cc(C)cc(NC(=O)N2CCCN(c3ncccc3[N+](=O)[O-])CC2)c1	LANA-H2B inh 14
Cc1c(C(=O)NCc2ccoc2)oc2ccc3c(c12)C(=O)CC(C)(C)O3	LANA-H2B inh 28.7
O=c1cc(Cl)nc2ccccn12	none (no result: LANA-H2B inh)
COCC(O)CNc1ccccc1 (stereo not given)	none
Cc1cc(NC(=S)Nc2ccccc2)ccc1Br	LANA-H2B inh 22
COCCN(Cc1ccccc1)C(=O)Cc1ccc(OC)c(S(=O)(=O)N2CCOCC2)c1	none
CCOC(=O)COc1ccc(Br)cc1C1NC(=O)NC(C)=C1C(=O)NCc1ccccc1 (stereo not given)	LANA-H2B inh 67
CC(C)CNc1nc(SCC(=O)Nc2ccccc2)nc(N2CCOCC2)n1	none
CN(C)CCOC(c1ccccc1)c1ccccc1 (tested in a mixture with another compound)	LANA-H2B inh 13 (no result: LANA DNA inh, Keap1-Nrf2 PPI)
COc1ccc(OCCC(=O)OCC(=O)Nc2cccc(S(=O)(=O)N3CCCCC3)c2)cc1	none
CC(=O)c1ccc(OCC(=O)OCC(=O)Nc2sccc2C(N)=O)cc1	LANA-H2B inh 15.7
CCOc1ccc(-n2c(SC(C)C)nc3c(c2=O)SCC3)cc1	none
COc1ccc(-c2cc(C(=O)N3CCOCC3)c3cc(C)ccc3n2)cc1	LANA-H2B inh 18
Cc1ccc(S(=O)(=O)CCC(=O)OCC(=O)NC2CCS(=O)(=O)C2)cc1 (stereo not given)	LANA-H2B inh 25
O=C(CSc1nc(-c2ccc(F)cc2)nc2c1Cc1ccccc1O2)Nc1ccc(C(=O)O)cc1	none (no result: LANA-H2B inh)
O=C(COC(=O)c1ccc([N+](=O)[O-])o1)NCCc1ccccc1	none
Cc1[nH]c(=O)c(C#N)c(C)c1[N+](=O)[O-]	LANA-H2B inh 13
CCC[N+](CC#CCO)(CC#Cc1ccccc1)CCC	none
COc1ccc(N2CCN(CCCNC(=O)CCCn3c(=O)[nH]c4ccsc4c3=O)CC2)cc1	none
CC(=O)Nc1cccc(C(=O)/C=C/c2ccc(N(C)C)cc2)c1	cardiac RTF act 73
CCN(CC(=O)Nc1ccc(OC)cc1)C(=O)Cc1coc2cc(C)c(C)cc12	LANA-H2B inh 56
COCCNC(=O)NC(=O)CN1CCCc2ccccc21	LANA-H2B inh 16
Cc1ccc2c(c1)C(O)(CC(=O)c1ccc(C)s1)C(=O)N2 (stereo not given)	LANA-H2B inh 90
CCN(CC)c1ccc2cc(-c3nnc(-c4ccncc4)o3)c(=O)oc2c1	cardiac RTF act 162.6 (no result: LANA-H2B inh)
Cc1ccc2nc(/C(C#N)=C\c3ccc(N4CCOCC4)o3)[nH]c2c1	cardiac RTF act 152
CN(C)CCOC(c1ccccc1)c1ccccc1	none (no result: LANA DNA inh, Keap1-Nrf2 PPI)
CCOc1cccc(CN2CCC(CCC(=O)NC3CC3)CC2)c1O	none
CCN1CCCC1CNC(=O)c1ccc(N2CCOCC2)c(NS(=O)(=O)c2ccc(OC)cc2)c1 (stereo not given)	none
O=C(CCn1cccn1)Nc1ccc2c(c1)OCO2	LANA-H2B inh 15
CC(C)CN1C(=O)C(=O)N(CC(=O)N2CCN(c3ccccc3)CC2)C1=O	none (no result: LANA-H2B inh)
COc1ccc(CCNC(=O)CCSCc2ccccc2F)cc1OC	none
CCN(CC)c1ccc(S(=O)(=O)N2CCCCC2)cc1NC(=O)C1CCC1	LANA-H2B inh 71
Cc1ncc(CN2CCC(CO)(CCc3ccccc3)CC2)s1	LANA-H2B inh 16
COC(=O)C=C1CCC2C3CCC4=CC(=O)CCC4(C)C3C(=O)CC12C (stereo not given)	none (no result: LANA-H2B inh)
CC(C)C[C@H](NC(=O)c1nc[nH]c1C(=O)N(C)Cc1ccccc1)C(=O)OCc1ccccc1	none
COC(=O)c1ccc(/C=C(\C#N)c2nc3ccccc3s2)cc1	none
CCNc1nc(SCCOc2ccc(Br)cc2)nc(N(C)C)n1	none
CSCC(O)Cn1[nH]c(=O)c2cc(Cl)c(Cl)cc2c1=O (stereo not given)	LANA-H2B inh 16
Cn1cc(-c2ccccc2C(N)=O)c(=O)c2cc(Cl)ccc21	none
CS(=O)(=O)N(CC(=O)NCCSc1ccccc1)c1ccc2c(c1)OCO2	none
CC1CCN(C(=O)CSc2nc(N)c(NC(=O)c3ccccc3)c(=O)[nH]2)CC1	LANA-H2B inh 48
O=C(CSc1ccccc1)NCC(c1ccco1)N1CCCCC1 (stereo not given)	LANA-H2B inh 27.9
Cc1cccc(-n2c(C)cc(C=C3C(=O)c4ccccc4C3=O)c2C)c1	cardiac RTF act 62
CCN(CC)c1nc2ccccc2[nH]c1=O	none
Cc1ccc(N=Nc2c(O)[nH]c3ccc(F)cc23)cc1	cardiac RTF act 75
CC(OC(=O)c1ccc(S(=O)(=O)NCc2ccco2)cc1)C(=O)Nc1ccccc1 (stereo not given)	LANA-H2B inh 14.0
Cc1ccc(C(C)NC(=O)COC(=O)C2=COCCO2)cc1C (stereo not given)	none
C=CC[C@H](CC(=O)NCCO)C(=O)N[C@H](C)COC(=O)[C@@H](CC=C)Cc1ccc(F)cc1	LANA-H2B inh 14
COc1cc(/C=C/C(=O)CC(=O)/C=C/c2ccc(O)c(OC)c2)ccc1O	cardiac RTF act 57
Cc1cc(=O)oc(C)c1C(=O)Nc1ccc2ncccc2c1	cardiac RTF act 74
CC(=O)c1ccc(NC(=S)Nc2ccc(Br)c(Cl)c2)cc1	LANA-H2B inh 36
CC(NC(=O)c1cc(COc2c(F)cccc2F)on1)c1cnn(-c2ccccc2)c1 (stereo not given)	LANA-H2B inh 47
COC(=O)c1cc2n(n1)CCN(Cc1cccc(OC)c1)C2=O	LANA-H2B inh 20.1
CCN(CCn1cccn1)Cc1nc(-c2ccccc2)no1	none
CN(C)/C(=N\S(=O)(=O)c1ccc(Cl)cc1)c1ccc(F)cc1	none
CC(C)Oc1ccc(C(=O)Nc2ccc(NC(=O)c3ccco3)c(Cl)c2)cc1	none
Cc1nc(N[C@@H](Cc2c[nH]c3ccccc23)C(=O)O)c2oc3ccccc3c2n1	LANA-H2B inh 18 (no result: Cardiac RTF inh, LANA DNA inh, cardiac RTF act, Keap1-Nrf2 PPI)
COc1ccc(CCNC(=O)c2cc(=O)c3cc(C)ccc3o2)cc1OC	none
Cc1nnc(SCC(=O)c2cc(C)n(-c3ccc4c(c3)OCO4)c2C)s1	LANA-H2B inh 27
Cc1ccsc1C(=O)N1CCN(S(=O)(=O)c2cccs2)CC1	LANA-H2B inh 149

Screening results as filed in PubChem.
